Data taken from PubChem BioAssay AID1159580 (chemical genetic matrix, 2015).
The campaign covered roughly 5,500 compounds. About 2,000 (36%) were called active. About 18% were inconclusive and are not listed. Rule as the data show it: active = normalized growth mostly below about 0.91 (no sharp cut-off); inconclusive = no clear call, values can overlap the other calls; inactive = mostly above about 0.92. The list shows a part of the results.

Assay: chemical genetic growth profiling, strain panel (AID 1159580);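 also: tested at 20 µM; growth read once vehicle control cultures reached saturation at 30 °C; 1 = growth at the plate median or of vehicle wells; lower values mean less growth of the strain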
Details: growth OD
[1] = S. cerevisiae deletion strains, locus YAL013W, strain DEP1, active compounds read low
[2] = S. cerevisiae deletion strains, locus YBR229C, strain ROT2, active compounds read low
[3] = S. cerevisiae deletion strains, locus YDL101C, strain DUN1, active compounds read low
[4] = S. cerevisiae deletion strains, locus YDL134C, strain PPH21, active compounds read low
[5] = S. cerevisiae deletion strains, locus YDR150W, strain NUM1, active compounds read low
[6] = S. cerevisiae deletion strains, locus YEL061C, strain CIN8, active compounds read low
[7] = S. cerevisiae deletion strains, locus YGR078C, strain PAC10, active compounds read low
[8] = S. cerevisiae deletion strains, locus YHR030C, strain SLT2, active compounds read low
[9] = S. cerevisiae deletion strains, locus YHR087W, strain rtc3, active compounds read low
[10] = S. cerevisiae deletion strains, locus YJR043C, strain POL32, active compounds read low
[11] = S. cerevisiae deletion strains, locus YJR075W, strain HOC1, active compounds read low
[12] = S. cerevisiae deletion strains, locus YKL190W, strain CNB1, active compounds read low
[13] = S. cerevisiae deletion strains, locus YLR039C, strain RIC1, active compounds read low
[14] = S. cerevisiae deletion strains, locus YLR058C, strain SHM2 (second series), active compounds read low
[15] = S. cerevisiae deletion strains, locus YLR085C, strain ARP6, active compounds read low
[16] = S. cerevisiae deletion strains, locus YLR262C, strain YPT6, active compounds read low
[17] = S. cerevisiae deletion strains, locus YML094W, strain GIM5, active compounds read low
[18] = S. cerevisiae deletion strains, locus YMR219W, strain ESC1, active compounds read low
[19] = S. cerevisiae deletion strains, locus YMR307W, strain GAS1, active compounds read low
[20] = S. cerevisiae deletion strains, locus YNL128W, strain TEP1, active compounds read low
[21] = S. cerevisiae deletion strains, locus YNL153C, strain GIM3, active compounds read low
[22] = S. cerevisiae deletion strains, locus YNL298W, strain CLA4 (second series), active compounds read low
[23] = S. cerevisiae deletion strains, locus YNL322C, strain KRE1, active compounds read low
[24] = S. cerevisiae deletion strains, locus YNR030W, strain Alg12, active compounds read low
[25] = S. cerevisiae deletion strains, locus YPL055C, strain LGE1, active compounds read low
[26] = S. cerevisiae deletion strains, locus YPR135W, strain CTF4, active compounds read low
[27] = S. cerevisiae deletion strains, locus YPL241C, strain CIN2, active compounds read low

Measured: normalized growth

CC1=NN(c2cccc(S(N)(=O)=O)c2)C(=O)C1
inactive: [1] 1.01 | [2] 1 | [3] 1.03 | [4] 0.978 | [5] 0.985 | [6] 1 | [7] 1 | [8] 1.04 | [9] 1.01 | [10] 0.999 | [11] 1.03 | [12] 0.985 | [13] 0.975 | [14] 0.998 | [15] 1.04 | [16] 0.952 | [17] 1.12 | [18] 1.01 | S. cerevisiae deletion strains, locus YMR263W, strain SAP30, active compounds read low 0.994 | [19] 1.04 | [20] 0.977 | [21] 1.01 | [22] 1.01 | [23] 1.01 | [24] 0.999 | [25] 1.03 | [26] 1.08

CC(C)(C)C1=NN(c2ccccc2)C(=O)C1
inactive: [1] 0.973 | [2] 0.959 | S. cerevisiae deletion strains, locus YCL061C, strain MRC1, active compounds read low 0.966 | [3] 0.983 | [4] 0.975 | [5] 0.952 | [6] 0.994 | [7] 0.956 | [8] 0.863 | [9] 1 | [10] 1.01 | [11] 0.939 | [12] 0.956 | [14] 0.972 | [17] 0.984 | [18] 0.966 | [19] 0.803 | [21] 0.981 | [22] 0.929 | [23] 0.981 | [24] 0.888 | S. cerevisiae deletion strains, locus YOL006C, strain TOP1, active compounds read low 0.808 | [25] 1.03 | [27] 0.89 | [26] 0.656
active: [13] 0.666 | [15] 0.637 | [16] 0.707 | S. cerevisiae strains, strain wild type, active compounds read low 0.884

Cc1ccc(=O)n(-c2ccccc2)c1
inactive: [1] 1 | S. cerevisiae deletion strains, locus YAL040C, strain CLN3, active compounds read low 1.01 | S. cerevisiae deletion strains, locus YCL061C, strain MRC1 (second series), active compounds read low 1 | S. cerevisiae deletion strains, locus YDR363W, strain ESC2, active compounds read low 1 | S. cerevisiae deletion strains, locus YER002W, strain NOP16, active compounds read low 0.975 | [7] 1.02 | [20] 0.991 | S. cerevisiae deletion strains, locus YNL175C, strain NOP13, active compounds read low 1 | S. cerevisiae deletion strains, locus YNL197C, strain WHI3, active compounds read low 1.01 | S. cerevisiae deletion strains, locus YNL224C, strain SQS1, active compounds read low 1.01 | [23] 0.998 | S. cerevisiae deletion strains, locus YOR083W, strain WHI5 (second series), active compounds read low 1.01 | [25] 1.02 | [27] 1
